# Bioassay records as filed in PubChem.
# tim10-1 inh = growth inhibitors of tim10-1 mutant yeast; S. cerevisiae tim10-1 ts strain growth, BacTiter-Glo, 24 h; inhibition, % at 20 µM; hit rate 2.2% among 330,000;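 active = inhibition of at least 40%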;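 also: mutant grown at 25 °C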
# SUMO Mot1 rescue = blocks SUMOylation pathway, rescuing yeast Mot1-301 growth; S. cerevisiae Mot1-301 growth rescue, ATP luminescence, 38.5C; percent above DMSO median, 100 means doubled; growth rescue, % at 18.8 µM; hit rate 1% among 320,000;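 active = every valid replicate shows activation above 250% relative to neutral control wells; inactive = the rest, any valid replicate at or below 250%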
# tim23-1 inh = tim23-1 yeast growth inhibition. S. cerevisiae tim23-1 growth, BacTiter-Glo luminescence, 24 h. inhibition, % at 20 µM. hit rate 1.3% among 330,000;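 active = growth inhibition of the mutant yeast at or above 50%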;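 also: temperature-sensitive mutant grown at 25 °C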
# TIM10 inh = TIM10 yeast growth inhibition | S. cerevisiae TIM10 strain growth, BacTiter-Glo luminescence, 24 h | inhibition, % at 10 µM | hit rate 1.4% among 330,000;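 active = inhibition of 40% or more at the single tested concentration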;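 also: wild-type TIM10 isogenic control strain grown at permissive 25 °C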
# PfHsp90 set2 = reduces growth (ATP signal) of yeast expressing P. falciparum Hsp90. S. cerevisiae expressing PfHsp90, BacTiter-Glo ATP, 48 h; yeast lacking PDR1 and PDR3 efflux regulators. inhibition, % at 9.4 µM. hit rate 0.32% among 310,000. AID 504621;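 active = every replicate shows inhibition above about 80%, whatever the replicate mean, limit read from the data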
# tim10-1 confirm = tim10-1 yeast growth inhibition, confirmed. S. cerevisiae tim10-1 ts strain growth, BacTiter-Glo, 24 h. inhibition, % at 20 µM. shares compounds with tim10-1 inh. hit rate 56% among 7,400;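 active = inhibition of yeast growth at or above a set limit in either of two repeat tests at 20 µM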;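 also: tim10-1 mutant grown at permissive 25 °C to find synthetic lethal compounds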
# Hits are given with their value; 0 = inactive; - = not tested or not shown. This is a sample that favours compounds with a hit; in the whole collection about 4.4% have one here.
SMILES,tim10-1 inh,SUMO Mot1 rescue,tim23-1 inh,TIM10 inh,PfHsp90 set2,tim10-1 confirm
CCc1ccc(C(=O)COC(=O)CNC(=O)COc2ccccc2)cc1,42,0,0,0,0,0
CN1CCN(CCCNC(=O)CCC(=O)N2CCOc3ccccc32)CC1,0,0,0,0,0,-
Cc1ccc(NC(=O)C2CCN(S(C)(=O)=O)CC2)cc1C,0,0,0,0,0,-
Cc1cccc(Cn2ccc(NC(=O)c3cccnc3)n2)c1,0,0,0,0,0,-
CCCCN1CN(S(=O)(=O)c2ccc(OC)cc2)c2nc3ccccc3nc21,46,0,0,0,0,0
CC1CCCCC1n1c(=S)[nH]c2ccccc2c1=O (centres undefined),41.8,0,0,0,-,0
Cc1ccc(C)c(S(=O)(=O)Nc2ccc(C(=O)N3CCC3)cc2)c1,0,0,0,0,0,-
CCN(Cc1ccccc1)S(=O)(=O)c1ccc(C(=O)N(CCCN(C)C)c2nc3cc(C)cc(C)c3s2)cc1,52,0,0,0,-,0
O=S(=O)(Nc1cc(Sc2cccc3cccnc23)c(O)c2ccccc12)c1ccc(F)cc1,-,0,-,-,-,-
Cc1cccc(N(Cc2ccccc2)C(=O)c2cccc(S(=O)(=O)N3CC(C)OC(C)C3)c2)c1 (centres undefined),0,0,0,0,0,-
CC(Oc1ccc2ccc(=O)oc2c1)C(=O)N1CCOCC1 (centres undefined),0,0,0,0,-,-
COc1ccc(S(=O)(=O)N2CCN(c3ccccc3OC)CC2)cc1,43.4,0,0,0,0,34.5
O=C(NN1C(=O)/C(=C/c2ccc(O)cc2)SC1=S)c1cccc(O)c1,0,0,0,0,0,-
CCn1ncc(/C=C/C(=O)c2ccccc2)c1C,46,0,0,0,0,0
COc1ccc(/C=C(\NC(=O)c2ccc(OC)cc2)C(=O)N2CCCCC2)cc1,0,0,0,0,0,-
CCCCCCSC1=C(C#N)C(c2ccc(C)o2)CC(=O)N1 (centres undefined),40.8,0,0,0,0,0
O=C(CSc1nnc(-c2cccnc2)n1Cc1ccco1)c1ccc2ccccc2c1,45,0,0,0,-,0
COc1ccc(-c2nc3n(c(=O)c2C#N)CCS3)cc1,45,0,0,0,0,0
CCSC1=C(C#N)C(c2ccc(C)o2)CC(=O)N1 (centres undefined),0,0,0,0,0,-
O=C(NCCN1CCOCC1)c1ccccc1OCc1ccccc1,0,0,0,0,0,-
CCn1c(C)cc(O)c(C(=O)Nc2cccc(Cl)c2)c1=O,44.9,0,0,0,0,0
O=S(=O)(Nc1ccon1)c1ccc(Br)cc1,0,0,0,0,0,-
CCOC(=O)C1=C(c2ccccc2)O/C(=C(\C(=O)OC)C(F)(F)F)S1,0,0,0,0,0,-
COc1cccc2sc(N(CCCN(C)C)C(=O)c3ccc(S(=O)(=O)N4CCc5ccccc5C4)cc3)nc12,0,0,0,0,0,-
CCCN1C(=O)S/C(=C\c2ccc(N3CCOCC3)o2)C1=O,45,0,0,0,0,48
SMILES,tim10-1 inh,SUMO Mot1 rescue,tim23-1 inh,TIM10 inh,PfHsp90 set2,tim10-1 confirm
CCOc1ccc(NC(=S)c2ccc3ccccc3n2)cc1,0,0,0,0,0,-
S=C(c1ccc(N2CCCC2)c(Br)c1)N1CCCCC1,44.6,0,0,0,0,0
COc1ccc(C(=O)NCC(=O)OCC(=O)NC23CC4CC(CC(C4)C2)C3)cc1,0,0,0,0,0,-
O=C(Cn1nc(-c2ccccc2)ccc1=O)N1CCCCC1,0,0,0,0,0,-
CCOC(=O)N1CCN(c2c(F)cc3[nH]c(=S)[nH]c3c2Br)CC1,57,0,0,0,0,0
CCCOc1cccc(NC(=O)c2c(-c3ccccc3)noc2C)c1,41,0,0,0,0,0
CC(=O)Nc1nc2c(s1)CCc1ccccc1-2,0,0,0,0,0,-
COc1cc(SC)ccc1C(=O)OCC(=O)N1CCCC1,0,0,0,0,0,-
C=CC[n+]1c(/C=C/c2ccc(OC(C)=O)c(OC)c2)ccc2ccccc21,56.9,0,0,0,0,38.2
CNC(=O)c1ccsc1NC(=O)c1ccc(Cl)s1,44,0,0,0,0,32
CCOc1ccc(/C=C2\CCc3ccccc3C2=O)cc1,0,0,0,0,0,-
O=C(Nc1ccccc1Cl)N1CCN(c2ccc3nnc(-c4ccc(F)cc4)n3n2)CC1,0,0,0,0,0,-
C/C(=N\NC(=O)c1nn(C)c(C)c1Br)c1ccc(NC(=O)C2CCCC2)cc1,0,0,0,0,0,-
O=C(/C=C/c1cccc(Oc2ccccc2)c1)N1CCOCC1,43,0,0,0,0,0
O=C(Nc1ccccc1N1CCCCC1)c1ccc([N+](=O)[O-])o1,51,-,0,0,-,51
NC(=S)NN=C1c2cc(OCCN3CCOCC3)ccc2-c2ccc(OCCN3CCOCC3)cc21,0,0,0,0,0,-
COCCN1CN(S(=O)(=O)c2cccc(Cl)c2)c2nc3ccccc3nc21,45,0,0,0,0,0
N#C/C(=C\c1ccc(-c2nc3ccccc3s2)o1)C(N)=O,40,0,0,0,0,0
COc1cc2c(cc1OC)CN(C(=O)CN1CCN(S(=O)(=O)c3ccccc3)CC1)CC2,0,0,0,0,0,-
O=C(NCCS(=O)(=O)N1CCN(c2ccc(F)cc2)CC1)C12CC3CC(CC(C3)C1)C2,41.5,0,0,0,-,0
COc1cccc(OC)c1NC(=O)C1CCCN1C(=O)Nc1cccc(Cl)c1 (centres undefined),0,0,0,0,0,-
NC(=O)c1ccccc1NC(=O)COC(=O)C1(c2ccccc2)CC1,0,-,0,0,0,-
O=C1CC(=O)N(CCNc2ncc(C(F)(F)F)cc2Cl)C(=O)N1,0,0,0,0,0,-
O=C(c1cc2c(s1)CCCCC2)N1CCN(c2ncccn2)CC1,45,0,0,0,0,0
COc1ccccc1C/C(N)=N/OC(=O)COc1ccccc1C,40.8,0,0,0,0,40.4
CCn1c(SCc2cccc(OC)c2)nc2ccccc2c1=O,0,0,0,0,0,-
